Experimental data reported in PubChem BioAssay (EPA / NIEHS).
Inconclusive results are not listed. Some compounds were tested as several samples or in several runs, with calls that do not always agree. The source made the active and inactive calls. How the source made its calls, unless noted: active means hit-call score of the fitted dose curve at least 0.9, where 1 is the maximum; inactive means score below 0.9.

Assays:
[1] = target: Glucocorticoid receptor (Homo sapiens) (UniProt P04150); assay: ATG_GR_TRANS: Attagene TRANS-FACTORIAL HepG2 Assay for human Glucocorticoid Receptor (GR) (AID 2282978; active means hit-call score of the fitted dose curve at least 0.9, where 1 is the maximum;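 further: activators score as hits since higher reporter transcript over DMSO is fitted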); conditions: HepG2 Attagene TRANS GR reporter, mRNA transcription
Summary of the method: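 Reporter transcript levels, detected by fluorescence after RT-PCR and capillary electrophoresis, served as the endpoint. HepG2 cells bearing transfected GAL4-UAS reporters responsive to NR-GAL4 chimeras were incubated with compound 24 h; DMSO defined baseline.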

[2] = target: Oxysterols receptor LXR-alpha (Homo sapiens) (UniProt Q13133); assay: ATG_LXRa_TRANS: Attagene TRANS-FACTORIAL HepG2 Assay for human Liver X Receptor alpha (LXRa) (AID 2282980; active means hit-call score of the fitted dose curve at least 0.9, where 1 is the maximum); conditions: HepG2 Attagene TRANS reporter, LXRa transactivation
Summary of the method: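 Transient HepG2 transfectants, 24 h dosing, RT-PCR/CE mRNA reporter quantitation; gain-of-signal vs DMSO.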

[3] = target: Oxysterols receptor LXR-beta (Homo sapiens) (UniProt P55055); assay: ATG_LXRb_TRANS: Attagene TRANS-FACTORIAL HepG2 Assay for human Liver X Receptor beta (LXRb) (AID 2282981; active means hit-call score of the fitted dose curve at least 0.9, where 1 is the maximum); conditions: HepG2 Attagene TRANS GAL4-LXRb reporter, mRNA
Summary of the method: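 Measures induction of a Gal4-driven reporter transcript in HepG2 cells expressing an exogenous LXRb-Gal4 fusion. Cells are exposed to compound for 24 h before RNA isolation and RT-PCR with capillary electrophoresis detection.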

[4] = target: Hepatocyte nuclear factor 4-alpha (Homo sapiens) (UniProt P41235); assay: ATG_HNF4a_TRANS: Attagene TRANS-FACTORIAL HepG2 Assay for human Hepatocyte Nuclear Factor 4 alpha (HNF4a) (AID 2282982; active means hit-call score of the fitted dose curve at least 0.9, where 1 is the maximum); conditions: HepG2 HNF4a transactivation reporter, mRNA readout
Summary of the method: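 In this trans-factorial format, a chimeric HNF4a-GAL4 fusion drives a GAL4-UAS reporter in transfected HepG2 liver cells. After 24 h treatment, reporter mRNA induction is measured by RT-PCR with capillary electrophoresis, relative to DMSO.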

[5] = ATG_M_06_TRANS: Attagene TRANS-FACTORIAL HepG2 Assay for M06 Transcription Factor (Internal Marker) (AID 2282983; active means hit-call score of the fitted dose curve at least 0.9, where 1 is the maximum); conditions: HepG2 Attagene TRANS M06 internal marker reporter
Summary of the method: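 Human liver HepG2 cells bearing transiently transfected chimeric NR-GAL4 reporter units were treated with chemicals for 24 h. Total RNA was reverse-transcribed, reporter sequences amplified and labelled, then quantified by capillary electrophoresis. Activity was fitted upward relative to DMSO.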

[6] = ATG_M_32_TRANS: Attagene TRANS-FACTORIAL HepG2 Assay for M32 Transcription Factor (Internal Marker) (AID 2282984; active means hit-call score of the fitted dose curve at least 0.9, where 1 is the maximum;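 further: transcript level of a background control reporter unit measured by RT-PCR and capillary electrophoresis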); conditions: HepG2 Attagene TRANS M32 internal marker reporter
Summary of the method: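 After 24 h dosing of transfected HepG2 cells, total RNA was reverse-transcribed, reporter sequences PCR-amplified, 6-FAM labelled by primer extension and HpaI-digested before capillary electrophoresis. Signal increase over DMSO was fitted.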

[7] = target: Nuclear receptor subfamily 4 group A member 2 (Homo sapiens) (UniProt P43354); assay: ATG_NURR1_TRANS: Attagene TRANS-FACTORIAL HepG2 Assay for human Nuclear Receptor Related Protein 1 (NURR1) (AID 2282985; active means hit-call score of the fitted dose curve at least 0.9, where 1 is the maximum); conditions: HepG2 Attagene TRANS reporter, mRNA readout
Summary of the method: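 Chimeric NR-Gal4 fusion activity measured in HepG2 after 24 h treatment. Reporter transcripts detected by RT-PCR and capillary electrophoresis fluorescence; positive-direction curve fitting against DMSO.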

[8] = target: Transcriptional activator Myb (Homo sapiens) (UniProt P10242); assay: ATG_Myb_CIS: Attagene CIS-FACTORIAL HepG2 Assay for human Myeloblastosis (Myb) Proto-Oncogene Transcription Factor (AID 2282986); conditions: HepG2 Attagene CIS-FACTORIAL Myb reporter transcription; actives raise or lower the signal
Summary of the method: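 Transiently transfected HepG2 cells, treated 24 h. Reporter mRNA quantified by RT-PCR/capillary electrophoresis; bidirectional fit relative to DMSO.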

[9] = target: Nuclear respiratory factor 1 (Homo sapiens) (UniProt Q16656); assay: ATG_NRF1_CIS: Attagene CIS-FACTORIAL HepG2 Assay for human Nuclear Respiratory Factor 1 (NRF1) Orphan Gene (AID 2282987); conditions: HepG2 NRF1 cis-element reporter, Attagene multiplex; actives raise or lower the signal
Summary of the method: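 Cells (HepG2, transient MRTU transfection) are exposed to compound for 24 h, then RNA isolated and reporter mRNA amplified and fluorescently labelled. Fragments are separated by capillary electrophoresis; signal change is fitted bidirectionally relative to DMSO.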

[10] = ATG_NFI_CIS: Attagene CIS-FACTORIAL HepG2 Assay for human Nuclear Factor I (NFI) (AID 2282989); conditions: HepG2 cis-regulatory reporter, NFI response element transcription; actives raise or lower the signal
Summary of the method: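 Cells: human liver HepG2, transiently transfected with promoter-regulated reporter transcription units. Exposure 24 h. Detection: fluorescent RT-PCR products separated by capillary electrophoresis, normalised to DMSO negative control.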

[11] = target: Myc proto-oncogene protein (Homo sapiens) (UniProt P01106); assay: ATG_Myc_CIS: Attagene CIS-FACTORIAL HepG2 Assay for human Myelocytomatosis (Myc) Proto-Oncogene Transcription Factor (AID 2282990); conditions: HepG2, Attagene cis-reporter transcription factor activity; actives raise or lower the signal
Summary of the method: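 HepG2 cells transiently transfected with multiple cis-promoter-driven reporter transcription units, so endogenous TF activity is read. After 24 h compound exposure, reporter mRNA was quantified by RT-PCR, 6-FAM labelling, HpaI digestion and capillary electrophoresis; bidirectional fit versus DMSO.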

[12] = ATG_NRF2_ARE_CIS: Attagene CIS-FACTORIAL HepG2 Assay for human Nuclear Factor Erythroid 2 Related Factor 2 (NFR2) response to Antioxidant Response Elements (ARE) (AID 2282992); conditions: HepG2 Attagene ARE/NRF2 reporter, transcription factor activity; actives raise or lower the signal;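 on AC50: reporter mRNA level measured by RT-PCR and capillary electrophoresis fluorescence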
Summary of the method: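 Readout: reporter mRNA quantified by RT-PCR plus FAM-labelled primer extension, HpaI digestion and capillary electrophoresis, 24 h after dosing transfected HepG2 cells. Gain or loss of signal is fitted bidirectionally against DMSO baseline.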

[13] = target: Cellular tumor antigen p53 (Homo sapiens) (UniProt P04637); assay: ATG_p53_CIS: Attagene CIS-FACTORIAL HepG2 Assay for human p53 Transcription Factor (AID 2282994); conditions: HepG2 p53 cis-element reporter, Attagene mRNA; actives raise or lower the signal
Summary of the method: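 Read-out: reporter mRNA by RT-PCR plus capillary electrophoresis with fluorescence detection. Human HepG2 liver cells carried transfected multi-reporter cis-element constructs, dosed 24 h. Gain or loss of signal fitted bidirectionally against DMSO control.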

[14] = BSK_3C_TissueFactor: BioMAP Diversity Plus: 3C Assay for Tissue Factor Biomarker Activity (AID 2282997); conditions: BioMAP 3C HUVEC, tissue factor biomarker readout; actives raise or lower the signal
Summary of the method: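 Cells used were primary human umbilical vein endothelial cells. They were dosed with chemical, and after 24 h Tissue Factor was quantified by ELISA. Curves were fitted bidirectionally with DMSO as baseline.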

[15] = BSK_3C_uPAR: BioMAP Diversity Plus: 3C Assay for Urokinase-type plasminogen activator receptor (uPAR) Biomarker Activity (AID 2282998); conditions: BioMAP 3C HUVEC, uPAR biomarker ELISA; actives raise or lower the signal
Summary of the method: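 A multiplexed primary-cell system built on human umbilical vein endothelium was used, with chemical present for 24 h before reading. Cell-surface uPAR was detected by ELISA; signal change in either direction counted against DMSO.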

[16] = BSK_3C_VCAM1: BioMAP Diversity Plus: 3C Assay for Vascular cell adhesion molecule 1 (VCAM1) Biomarker Activity (AID 2282999); conditions: BioMAP 3C HUVEC, VCAM1 ELISA, cytokine-stimulated; actives raise or lower the signal
Summary of the method: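 Vascular primary endothelium (human umbilical vein) was exposed to chemicals and assayed 24 h later. VCAM-1 levels came from ELISA, with DMSO serving as baseline for bidirectional fitting.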

[17] = BSK_4H_Eotaxin3: BioMAP Diversity Plus: 4H Assay for Eotaxin 3 Biomarker Activity (AID 2283000); conditions: primary human endothelial cells (HUVEC); actives raise or lower the signal
Summary of the method: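 Endothelial primary cells (human umbilical vein) exposed to compound for 24 h. ELISA detection of Eotaxin-3.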

[18] = ATG_NF_kB_CIS: Attagene CIS-FACTORIAL HepG2 Assay for human Nuclear Factor Kappa B (NF-kB) (AID 2282991); conditions: HepG2 Attagene cis-factorial NF-kB reporter mRNA; actives raise or lower the signal
Summary of the method: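 Measures mRNA induction of an NF-kB-responsive cis-element reporter in HepG2 cells transfected with multiple reporter units, sampled 24 h post-dosing; quantified by fluorescence after RT-PCR and capillary electrophoresis, fitted for activation or inhibition against DMSO.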

[19] = ATG_Oct_MLP_CIS: Attagene CIS-FACTORIAL HepG2 Assay for human Octamer-Binding Transcription Factor (Oct) (AID 2282993); conditions: HepG2 Attagene cis-factorial Oct reporter, mRNA; actives raise or lower the signal
Summary of the method: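 HepG2, transient MRTU transfection, cis promoter elements; 24 h dosing; RT-PCR/CE fluorescence read-out of reporter mRNA; fit both directions vs DMSO.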

[20] = target: Bile acid receptor (Homo sapiens) (UniProt Q96RI1); assay: ATG_FXR_TRANS: Attagene TRANS-FACTORIAL HepG2 Assay for Farnesoid X Receptor (FXR) (AID 2282979; active means hit-call score of the fitted dose curve at least 0.9, where 1 is the maximum;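 further: hits raise reporter mRNA above DMSO so AC50 marks FXR activation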); conditions: HepG2 Attagene TRANS FXR-GAL4 reporter transcription
Summary of the method: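 Chimeric FXR-GAL4 activity in transiently transfected human HepG2 liver cells is scored as induction of reporter mRNA after 24 h of dosing. Detection uses RT-PCR with fluorescent labelling and capillary electrophoresis, with DMSO serving as baseline.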

Measured: AC50

Cellular tumor antigen p53 (Homo sapiens), sequence (P04637 whole entry, looked up): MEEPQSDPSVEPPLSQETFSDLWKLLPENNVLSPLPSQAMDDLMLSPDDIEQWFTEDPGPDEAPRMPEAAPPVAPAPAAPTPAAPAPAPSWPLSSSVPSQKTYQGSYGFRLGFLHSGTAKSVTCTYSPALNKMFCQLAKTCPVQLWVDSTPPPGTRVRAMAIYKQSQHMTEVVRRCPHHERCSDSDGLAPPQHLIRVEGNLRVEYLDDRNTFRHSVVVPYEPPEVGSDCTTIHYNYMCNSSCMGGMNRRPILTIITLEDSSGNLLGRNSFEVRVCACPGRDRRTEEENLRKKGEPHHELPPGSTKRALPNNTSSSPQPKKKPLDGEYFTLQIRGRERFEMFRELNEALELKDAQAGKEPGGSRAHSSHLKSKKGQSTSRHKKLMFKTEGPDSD
Myc proto-oncogene protein (Homo sapiens), sequence (P01106 whole entry, looked up): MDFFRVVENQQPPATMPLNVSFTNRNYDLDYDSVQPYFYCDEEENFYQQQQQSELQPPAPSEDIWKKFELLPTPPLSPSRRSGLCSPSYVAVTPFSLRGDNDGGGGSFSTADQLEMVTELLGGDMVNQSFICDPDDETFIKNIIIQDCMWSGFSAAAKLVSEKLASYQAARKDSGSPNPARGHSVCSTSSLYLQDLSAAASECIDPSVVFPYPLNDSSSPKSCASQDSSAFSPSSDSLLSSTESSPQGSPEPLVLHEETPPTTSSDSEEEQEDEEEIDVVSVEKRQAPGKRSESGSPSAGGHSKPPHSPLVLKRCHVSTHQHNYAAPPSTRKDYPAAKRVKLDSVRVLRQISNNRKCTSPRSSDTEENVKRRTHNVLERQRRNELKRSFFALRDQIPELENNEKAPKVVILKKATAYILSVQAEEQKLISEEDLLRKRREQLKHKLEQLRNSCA
Oxysterols receptor LXR-beta (Homo sapiens), sequence (P55055 whole entry, looked up, the tested form may be a part): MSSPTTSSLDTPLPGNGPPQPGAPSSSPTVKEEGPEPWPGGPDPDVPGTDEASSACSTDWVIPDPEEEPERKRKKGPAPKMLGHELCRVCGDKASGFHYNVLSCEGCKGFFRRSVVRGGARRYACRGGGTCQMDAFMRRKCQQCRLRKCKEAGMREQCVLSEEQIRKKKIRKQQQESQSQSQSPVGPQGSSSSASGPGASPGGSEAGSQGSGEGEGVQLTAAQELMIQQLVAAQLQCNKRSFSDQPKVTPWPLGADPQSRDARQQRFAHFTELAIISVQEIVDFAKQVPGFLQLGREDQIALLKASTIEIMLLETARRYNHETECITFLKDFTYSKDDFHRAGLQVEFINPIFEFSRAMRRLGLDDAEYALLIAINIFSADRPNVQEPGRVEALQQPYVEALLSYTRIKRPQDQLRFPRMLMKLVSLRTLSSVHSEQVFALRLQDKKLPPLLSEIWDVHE
Glucocorticoid receptor (Homo sapiens), sequence (P04150 whole entry, looked up, the tested form may be a part): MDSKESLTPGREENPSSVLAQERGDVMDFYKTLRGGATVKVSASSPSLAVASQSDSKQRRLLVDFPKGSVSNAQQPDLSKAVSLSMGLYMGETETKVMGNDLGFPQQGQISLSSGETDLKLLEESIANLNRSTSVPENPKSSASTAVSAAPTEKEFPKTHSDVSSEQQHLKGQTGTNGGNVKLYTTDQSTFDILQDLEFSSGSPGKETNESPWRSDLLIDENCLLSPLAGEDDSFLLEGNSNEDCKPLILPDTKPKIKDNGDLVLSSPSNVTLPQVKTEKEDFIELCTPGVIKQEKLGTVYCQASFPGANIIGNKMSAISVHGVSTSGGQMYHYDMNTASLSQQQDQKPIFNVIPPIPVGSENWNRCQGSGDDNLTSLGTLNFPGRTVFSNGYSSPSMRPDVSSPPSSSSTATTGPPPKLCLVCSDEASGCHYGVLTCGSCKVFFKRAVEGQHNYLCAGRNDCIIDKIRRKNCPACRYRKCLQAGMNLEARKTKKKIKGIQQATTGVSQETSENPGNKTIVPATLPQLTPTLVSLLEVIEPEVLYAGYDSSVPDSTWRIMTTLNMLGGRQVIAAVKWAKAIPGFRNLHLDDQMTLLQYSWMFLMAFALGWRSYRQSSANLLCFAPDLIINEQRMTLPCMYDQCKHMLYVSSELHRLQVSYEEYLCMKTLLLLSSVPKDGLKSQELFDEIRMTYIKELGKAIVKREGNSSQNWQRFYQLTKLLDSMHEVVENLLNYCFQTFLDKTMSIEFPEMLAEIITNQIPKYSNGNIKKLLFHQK
Nuclear receptor subfamily 4 group A member 2 (Homo sapiens), sequence (P43354 whole entry, looked up, the tested form may be a part): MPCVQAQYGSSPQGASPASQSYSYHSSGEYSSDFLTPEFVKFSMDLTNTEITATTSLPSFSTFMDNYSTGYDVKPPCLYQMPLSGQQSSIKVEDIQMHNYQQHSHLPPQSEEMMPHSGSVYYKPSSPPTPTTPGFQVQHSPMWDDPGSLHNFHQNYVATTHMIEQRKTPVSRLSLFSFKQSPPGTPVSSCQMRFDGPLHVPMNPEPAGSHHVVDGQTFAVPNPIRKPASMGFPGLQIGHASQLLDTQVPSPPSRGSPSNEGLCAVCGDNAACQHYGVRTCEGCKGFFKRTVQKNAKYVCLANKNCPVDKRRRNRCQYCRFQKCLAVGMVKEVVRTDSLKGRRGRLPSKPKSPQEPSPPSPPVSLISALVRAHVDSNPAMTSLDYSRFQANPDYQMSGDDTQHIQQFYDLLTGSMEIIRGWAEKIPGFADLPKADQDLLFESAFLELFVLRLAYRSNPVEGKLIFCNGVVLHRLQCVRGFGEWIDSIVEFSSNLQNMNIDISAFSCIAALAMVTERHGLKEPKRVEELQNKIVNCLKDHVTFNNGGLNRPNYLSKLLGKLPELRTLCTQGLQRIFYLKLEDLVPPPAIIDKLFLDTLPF
Nuclear respiratory factor 1 (Homo sapiens), sequence (Q16656 whole entry, looked up, the tested form may be a part): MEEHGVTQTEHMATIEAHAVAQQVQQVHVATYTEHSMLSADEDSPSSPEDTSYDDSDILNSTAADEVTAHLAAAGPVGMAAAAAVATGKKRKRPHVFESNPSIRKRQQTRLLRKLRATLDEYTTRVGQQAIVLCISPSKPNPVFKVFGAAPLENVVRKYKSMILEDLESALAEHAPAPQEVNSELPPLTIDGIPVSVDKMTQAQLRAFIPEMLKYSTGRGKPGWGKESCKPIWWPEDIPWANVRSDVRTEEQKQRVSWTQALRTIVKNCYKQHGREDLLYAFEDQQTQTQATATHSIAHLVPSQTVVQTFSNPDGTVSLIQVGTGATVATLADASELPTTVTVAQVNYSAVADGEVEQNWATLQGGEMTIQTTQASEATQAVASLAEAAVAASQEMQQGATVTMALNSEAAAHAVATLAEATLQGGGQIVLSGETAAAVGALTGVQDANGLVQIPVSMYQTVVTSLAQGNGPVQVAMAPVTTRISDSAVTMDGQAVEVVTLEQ
Transcriptional activator Myb (Homo sapiens), sequence (P10242 whole entry, looked up): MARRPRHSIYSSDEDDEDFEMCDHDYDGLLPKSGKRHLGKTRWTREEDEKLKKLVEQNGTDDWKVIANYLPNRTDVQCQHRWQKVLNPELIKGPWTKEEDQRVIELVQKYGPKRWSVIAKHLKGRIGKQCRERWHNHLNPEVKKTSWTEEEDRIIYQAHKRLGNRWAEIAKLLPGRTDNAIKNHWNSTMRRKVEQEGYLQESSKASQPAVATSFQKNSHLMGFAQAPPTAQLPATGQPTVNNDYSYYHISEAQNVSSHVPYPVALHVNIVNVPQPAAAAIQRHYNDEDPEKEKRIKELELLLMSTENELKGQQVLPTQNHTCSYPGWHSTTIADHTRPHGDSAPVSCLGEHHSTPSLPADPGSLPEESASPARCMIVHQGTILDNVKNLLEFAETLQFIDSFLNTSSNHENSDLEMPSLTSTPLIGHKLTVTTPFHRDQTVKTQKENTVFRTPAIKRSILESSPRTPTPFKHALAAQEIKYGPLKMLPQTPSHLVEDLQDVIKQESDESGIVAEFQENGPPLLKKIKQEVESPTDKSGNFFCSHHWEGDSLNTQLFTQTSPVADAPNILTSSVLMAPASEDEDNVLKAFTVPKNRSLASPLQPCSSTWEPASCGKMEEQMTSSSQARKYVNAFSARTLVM
Hepatocyte nuclear factor 4-alpha (Homo sapiens), sequence (P41235 whole entry, looked up, the tested form may be a part): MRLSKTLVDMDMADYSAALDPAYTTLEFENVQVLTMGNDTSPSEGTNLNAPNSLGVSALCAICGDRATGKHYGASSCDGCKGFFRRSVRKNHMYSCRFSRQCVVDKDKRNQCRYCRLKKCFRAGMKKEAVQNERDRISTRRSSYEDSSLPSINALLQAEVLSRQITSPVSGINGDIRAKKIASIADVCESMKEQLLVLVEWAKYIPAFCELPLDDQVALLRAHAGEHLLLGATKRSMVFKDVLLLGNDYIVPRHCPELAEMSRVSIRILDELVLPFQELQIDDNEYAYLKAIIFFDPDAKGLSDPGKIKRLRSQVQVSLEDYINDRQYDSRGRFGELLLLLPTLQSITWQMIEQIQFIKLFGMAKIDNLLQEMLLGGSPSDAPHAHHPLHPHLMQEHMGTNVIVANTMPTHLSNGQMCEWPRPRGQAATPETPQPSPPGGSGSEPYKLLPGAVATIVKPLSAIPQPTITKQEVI
Oxysterols receptor LXR-alpha (Homo sapiens), sequence (Q13133 whole entry, looked up): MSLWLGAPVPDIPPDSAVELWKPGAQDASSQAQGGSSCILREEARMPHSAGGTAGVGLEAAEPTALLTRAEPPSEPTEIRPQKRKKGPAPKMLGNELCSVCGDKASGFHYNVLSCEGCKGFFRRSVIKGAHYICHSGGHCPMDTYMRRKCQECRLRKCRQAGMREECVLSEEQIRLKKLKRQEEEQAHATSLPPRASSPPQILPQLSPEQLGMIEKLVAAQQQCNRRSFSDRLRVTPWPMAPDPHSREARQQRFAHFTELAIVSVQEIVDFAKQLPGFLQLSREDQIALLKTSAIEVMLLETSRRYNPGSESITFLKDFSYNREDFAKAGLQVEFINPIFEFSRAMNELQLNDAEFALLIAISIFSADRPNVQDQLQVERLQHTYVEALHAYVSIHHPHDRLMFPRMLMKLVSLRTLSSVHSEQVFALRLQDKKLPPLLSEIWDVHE

CCN(CC)C(=O)c1cc(S(=O)(=O)Cc2ccccc2)c(N2CCC(c3ccccc3)CC2)cc1N(CC)CCN(C)C
active: [12] 3.7 µM | [14] 32.2 µM | [15] 5.11 µM | [16] 12.9 µM | [17] 18.7 µM
not listed: [3] | [6] | [7] | [20]
inactive: all other assays above

COCC(C)OCC(C)OCC(C)O (centres undefined)
not listed: [2] | [3] | [4] | [19] | [20]
inactive: all other assays above

CCOC(=O)O[C@H](C)OC(=O)c1ccc2c(c1)cc(C(=O)NC1CCN(C(C)C)CC1)n2Cc1cc(-c2ccc(Cl)s2)on1
inactive: [1] | [20] | [5] | [9] | [10] | [11] | [18] | [13]
active: [12] 9.33 µM | [14] 9.97 µM | [15] 6.09 µM | [16] 5.69 µM | [17] 8.87 µM

O=CCCCC=O
inactive: [1] | [2] | [3] | [4] | [5] | [6] | [7] | [8] | [9] | [11] | [18] | [12] | [13]
active: [18] 73.1 µM | [12] 169 µM | [14] 30.3 µM | [15] 33.3 µM | [16] 31.6 µM | [17] 31.4 µM

CCCCCCCCOc1ccc(C(=O)c2ccccc2)c(O)c1
active: [14] 13.2 µM
not listed: [1] | [2] | [4] | [5] | [19]
inactive: all other assays above

OCCO
not listed: [1] | [2] | [5] | [7] | [20]
inactive: all other assays above

CN(C)c1ccc(C(=C2C=CC(=[N+](C)C)C=C2)c2ccc(N(C)C)cc2)cc1
active: [12] 2.43 µM | [13] 1.08 µM | [14] 5.5 µM | [15] 0.778 µM | [16] 5.56 µM | [17] 1.17 µM
inactive: [6] | [9] | [11]
